Sampled rows, rich in hits. Any-hit rate of the full collection: about 5.9%.
ABHD5-PLIN5 inh: ABHD5-PLIN5 interaction inhibitors, primary screen, cell lysate, split luciferase complementation, luminescence | inhibition, % at 4 µM | 360,000 tested, 0.78% active | Perilipin-5 (Homo sapiens) + 1-acylglycerol-3-phosphate O-acyltransferase ABHD5 (Homo … | Split G. princeps luciferase complementation, 4 h;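 active = inhibition above the mean inhibition across every tested compound plus 3 SD, cut at about 22% in these data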
rCAG RNA binder: binders of r(CAG) RNA repeats, primary screen, biochemical, fluorescence; r(CAG) RNA repeat, TO-PRO-1 dye displacement fluorescence; AID 651821, 2012; inhibition, % at 3 µM; 370,000 tested, 1.3% active;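 active = inhibition above the plate cutoff, the mean of all test compounds on that plate plus 3 SD, cut at about 35% in these data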;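 note: higher means more dye released from RNA so lower well fluorescence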
LANA-H2A inh: blockers of LANA interaction with H2A/H2B – biochemical, FP readout, HTS, primary screen | Protein LANA1 (Human herpesvirus 8 type P (isolate GK18)), Q9QR71 | cell-free LANA-H2A/H2B peptide, fluorescence polarization | inhibition, % (test concentration not listed) | 320,000 tested, 0.6% active | AID 2629, 2010; in the data active = inhibition mostly above about 10%, no sharp cut-off; inactive = mostly below about 6.7%
Rtt109 HAT inh: inhibitors of C. albicans Rtt109/Vps75 HAT, primary screen, biochemical, ThioGlo CoA-SH fluorescence, plate reader; 330,000 tested, 0.16% active; inhibition, % at 34.9 µM; purified Rtt109/Vps75, 4 h;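 active = inhibition of at least 50% in every replicate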
ALR inh: inhibitors of human ALR sulfhydryl oxidase, primary screen, biochemical, H2O2 detection, HRP-luminol luminescence, single point; FAD-linked sulfhydryl oxidase ALR (Homo sapiens), P55789; purified ALR, DTT oxidation; inhibition, % (test concentration not listed); 290,000 tested, 3.8% active; AID 485317, 2010;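 active = mean replicate inhibition above about 79%, with every replicate also reaching it, limit read from the data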
Target sequence (P55789 whole entry, looked up): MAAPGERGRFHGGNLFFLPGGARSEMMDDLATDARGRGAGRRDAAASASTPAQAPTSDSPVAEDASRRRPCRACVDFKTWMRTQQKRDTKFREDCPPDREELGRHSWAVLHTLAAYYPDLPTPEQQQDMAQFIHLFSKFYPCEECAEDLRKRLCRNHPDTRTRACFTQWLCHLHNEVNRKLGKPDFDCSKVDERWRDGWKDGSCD
PRMT1 inh: PRMT1 methyltransferase inhibitors, primary screen, biochemical, fluorescence polarization; recombinant PRMT1, activity-based probe fluorescence polarization; inhibition, % at 2.79 µM; 370,000 tested, 1.3% active; AID 652257, 2013;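 active = inhibition above about 21% made by adding two undisclosed values, limit read from the data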
Target sequence (Q99873 whole entry, looked up): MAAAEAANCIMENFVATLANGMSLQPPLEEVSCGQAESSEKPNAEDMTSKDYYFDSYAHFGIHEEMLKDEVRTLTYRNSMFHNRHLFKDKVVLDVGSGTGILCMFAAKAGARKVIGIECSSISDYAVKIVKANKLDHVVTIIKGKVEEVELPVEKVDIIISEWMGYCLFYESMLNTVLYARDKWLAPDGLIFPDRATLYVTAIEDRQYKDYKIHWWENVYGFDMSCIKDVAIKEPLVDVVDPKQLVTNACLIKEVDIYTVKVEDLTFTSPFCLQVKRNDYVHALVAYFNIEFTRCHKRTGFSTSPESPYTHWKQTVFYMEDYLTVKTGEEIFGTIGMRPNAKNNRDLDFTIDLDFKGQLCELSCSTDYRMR
Large screens that a line does not name were inactive.

O=C(NC(=S)NNC(=O)c1ccco1)c1ccc(Br)cc1	ALR inh 99
CC1CCN(Cc2c(O)ccc3c2O/C(=C\c2ccco2)C3=O)CC1	none (no result: rCAG RNA binder, PRMT1 inh)
CNC(=S)N1CCN(c2ccc(OC)cc2)CC1	ALR inh 96
COC(=O)C1CCN(C(=O)c2ccc(SC)cc2OC)CC1	LANA-H2A inh 12
Cn1c(=O)[nH]c(=O)c2c1nc(N1CCOCC1)n2CCc1ccccc1	none
COc1ccc(C2(CNC(=O)/C=C\c3ccco3)CCCC2)cc1OC	ABHD5-PLIN5 inh 22
CCC(c1nnnn1-c1ccc2c(c1)OCCO2)N1CCN(c2ccc(C)cc2)CC1 (centres undefined)	none (no result: LANA-H2A inh, Rtt109 HAT inh, ALR inh)
CCOc1ccc(Cl)cc1-c1cc(C(=O)NCc2ccccc2OC)[nH]n1	none (no result: LANA-H2A inh, Rtt109 HAT inh, ALR inh)
CC(C)Cc1ccc(CN2CCCC(NC(=O)c3cccc(-n4cnnc4)c3)C2)cc1 (centres undefined)	LANA-H2A inh 52.6
CCCCN=C(NNc1ccc(Br)cc1)C(=O)OCC	ALR inh 99.2
O=C(C1CCCO1)N1CCN(C(=S)Nc2ccc(Cl)cc2Cl)CC1 (centres undefined)	Rtt109 HAT inh 53
O=C(NC1CCCCN(Cc2ccc(Cl)cc2)C1=O)c1ccc(F)cc1 (centres undefined)	none (no result: ABHD5-PLIN5 inh, LANA-H2A inh, Rtt109 HAT inh, ALR inh)
COC(=O)[C@]12C[C@H](CC(=O)NCCc3ccccc3OC)C(=O)N(CCC3=CCCCC3)C1=C[C@H](C(C)(C)C)O[C@@H]2C	none (no result: ABHD5-PLIN5 inh, LANA-H2A inh, Rtt109 HAT inh, ALR inh)
O=c1cccc(-c2cccc3ccccc23)o1	none (no result: LANA-H2A inh, Rtt109 HAT inh, ALR inh)
Cc1ccc(/C=C/C(=O)c2ccccc(=O)c2O)cc1C	ALR inh 96
CCc1ccc(NC(=O)CSc2nc(=O)n(CCN(C)C)c3c2CCCC3)cc1	ALR inh 98.7 (no result: Rtt109 HAT inh)
COCCNC(=O)Nc1ccc2c(c1)N(C)C(=O)c1ccccc1S2	ALR inh 96
CC1(C)C=C2C(N(CC3CC3)C(=N)N2C(=O)OCc2ccccc2)n2c(=O)n(-c3ccccc3)c(=O)n21 (centres undefined)	none (no result: ABHD5-PLIN5 inh, rCAG RNA binder, LANA-H2A inh, Rtt109 HAT inh, ALR inh)
CC(Oc1ccc(Cl)cc1)C(=O)NNC(=S)NC(=O)c1ccco1 (centres undefined)	ALR inh 98
CCCn1ncc(CN2CCC(C(=O)Nc3cccc(-c4cccc(F)c4)c3)CC2)c1C	none
COC(=O)c1c(C)[nH]c(C(=O)N2CCN(c3ccc(OC)cc3)CC2)c1C	ALR inh 96 (no result: ABHD5-PLIN5 inh, Rtt109 HAT inh)
O=C(OCCN1CCN(C2CN(Cc3cn(Cc4cccc(F)c4)nn3)S(=O)(=O)C2)CC1)c1cc2ccccc2o1 (centres undefined)	none (no result: ABHD5-PLIN5 inh, LANA-H2A inh, Rtt109 HAT inh, ALR inh)
Cc1ccc(SCC(=O)NC2CCS(=O)(=O)C2)cc1C (centres undefined)	ALR inh 99
O=C(NCCc1ccccc1)OCc1cn(Cc2ccc(C(F)(F)F)cc2)nn1	none (no result: ABHD5-PLIN5 inh, LANA-H2A inh, Rtt109 HAT inh, ALR inh)
CCOC(=O)c1sc2nc3c(SCC(=O)O)cc(C(=O)c4ccccc4O)cn3c(=O)c2c1C	none
COC(=O)Cc1ccc(OC2(C)CCN(Cc3ccccc3)C2)cc1 (centres undefined)	none (no result: LANA-H2A inh, Rtt109 HAT inh, ALR inh)
COc1ccc(NC(=S)Nc2ccc3cn[nH]c3c2)cc1	ALR inh 100
Cc1ccc2occ(/C=N/NC(=O)c3ccccc3Br)c(=O)c2c1	none
CC(=O)Nc1ccc(N2CCCC2)cc1	none
O=S1(=O)N[C@@H](Cc2ccccc2)COc2cc(N3CCSCC3)ccc21	none (no result: LANA-H2A inh, Rtt109 HAT inh, ALR inh)
COc1ccc2[nH]c3c(Cl)ncnc3c2c1	none
Oc1cccc(/C=N/NC(=S)NCCN2CCOCC2)c1O	ALR inh 100
O=C(c1cc2cc(Br)ccc2o1)N1CCN(c2ccccc2)CC1	LANA-H2A inh 16
O=C(O)Cn1cc(CN2CCOCC2)c2ccccc21	none
Cn1cc(CN2CCN(c3ccccc3)CC2)c2ccccc21	LANA-H2A inh 13.1
CC(C)Cn1c(SCc2nnc(-c3cccs3)o2)nc(O)cc1=O	ALR inh 98
Nc1nc(-c2ccccc2Br)cs1	ALR inh 98
Cc1ccc(OCC(=O)NNC(=S)NC(=O)c2ccc(Br)o2)c(C)c1	ALR inh 98
COc1ccc(N2CCN(C(=S)Nc3ccc(F)cc3)CC2)cc1	none
COc1ccc(-n2c(CNC(=O)COc3ccccc3)n[nH]c2=S)cc1	none
Nc1ccc(N2CCOCC2)c2nonc12	PRMT1 inh 40 (no result: Rtt109 HAT inh)
Cc1ccc(N2CCC(N3CCN(C)C(CCO)C3)CC2)cc1 (centres undefined)	ALR inh 99
CCOc1ccc(-c2csc(N3CCC(C(N)=O)CC3)n2)cc1	none (no result: ABHD5-PLIN5 inh, rCAG RNA binder, LANA-H2A inh, Rtt109 HAT inh, ALR inh)
Oc1cccc(NC(=S)N=Nc2c(O)[nH]c3ccc(Br)cc23)c1	ALR inh 99
COc1cccc(N2CCN(CC(=O)NCc3cccs3)CC2)c1	ALR inh 99
CCOc1ccccc1NC(=O)COC(=O)C(Cc1ccccc1)NC(=O)c1ccco1 (centres undefined)	none
O=C(c1ccc2c(=O)n3c(nc2c1)CCCCC3)N1CCN(c2ccc([N+](=O)[O-])cc2)CC1	none
CC(O)(c1ccccc1)c1nc(-c2cccc(C#N)c2)cs1 (centres undefined)	none (no result: LANA-H2A inh, Rtt109 HAT inh, ALR inh)
COc1ccc(OC)c(NC(=O)C2(C)CCN2C(=O)CCC2CCCC2)c1 (centres undefined)	none (no result: LANA-H2A inh, Rtt109 HAT inh, ALR inh)
Cc1c(CN2CCCC(C)C2)c(O)n(CCO)c(=O)c1C#N (centres undefined)	none (no result: ALR inh)
COc1ccccc1NS(=O)(=O)c1ccc(NC(=O)c2ccncc2)cc1	none
Cc1cc(C)cc(Oc2ccc(N)cc2)c1	ALR inh 98
COc1cccc(C2NC(CCSC)(C(=O)O)C3C(=O)N(C(C)C)C(=O)C23)c1O (centres undefined)	ALR inh 98
CSc1ccc(NC(=O)Nc2ccc(C(=O)NCC(=O)O)cc2)cc1	ALR inh 98
O=C(O)/C(=C\c1cccc(F)c1)c1ccc(S(=O)(=O)N2CCCCC2)s1	none
O=C(O)c1cccc(NS(=O)(=O)c2ccc(Cl)c(C(=O)O)c2)c1	none (no result: Rtt109 HAT inh)

Compound activity from PubChem.
